Among the data in PubChem BioAssay AID1851 (National Center for Advancing Translational Sciences (NCATS), 2009) are AC50 and activity, negative = inhibition values, retold here.

The structures appear in SMILES notation. The whole screen tested about 16,000 compounds, of which about 4,000 (25%) were called active. Roughly 26% stayed inconclusive and do not appear here. Calls follow the shape of the dose curve; as a rule, active = well fitted curve in the direction sought with a large enough effect; inconclusive = small, poorly fitted or top-dose-only effect, or effect the other way; inactive = no such curve, though single readings can be large or run the other way. Only a sample is shown.
% is scaled to controls: 0 for no effect and ±100 for the full control effect.

This assay deals with Cytochrome P450 2C9 (Homo sapiens) (UniProt P11712). In words: Cytochrome panel assay with activity outcomes. The settings on record: recombinant CYP, pro-luciferin dealkylation, luminescence, p450-cyp2c9; series mostly up to 57.1 µM.
Sequence of Cytochrome P450 2C9 (Homo sapiens) (P11712 whole entry, looked up): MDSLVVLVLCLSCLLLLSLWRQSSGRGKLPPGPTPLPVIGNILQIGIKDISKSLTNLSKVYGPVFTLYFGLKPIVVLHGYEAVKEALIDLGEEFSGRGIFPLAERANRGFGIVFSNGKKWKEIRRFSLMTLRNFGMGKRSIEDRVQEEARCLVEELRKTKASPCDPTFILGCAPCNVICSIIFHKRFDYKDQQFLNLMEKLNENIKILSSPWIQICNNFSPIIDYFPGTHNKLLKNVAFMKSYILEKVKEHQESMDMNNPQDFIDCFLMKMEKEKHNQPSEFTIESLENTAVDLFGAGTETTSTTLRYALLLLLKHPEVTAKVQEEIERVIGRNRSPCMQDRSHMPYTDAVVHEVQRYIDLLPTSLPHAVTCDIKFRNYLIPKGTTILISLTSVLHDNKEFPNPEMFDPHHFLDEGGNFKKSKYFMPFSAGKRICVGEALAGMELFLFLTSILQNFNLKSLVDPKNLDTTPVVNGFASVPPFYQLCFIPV
The term AC50 denotes the concentration at which the activity in the assay is half-maximal. Take `CC/C(O)=C(\C#N)c1nnc2n1CCCCC2`: the AC50 result is “inactive”. In the case of `CCCCNN`, the activity, negative = inhibition was -5.3% [at 11.4 µM] (inactive).

On to `CCC(C)(C)N=C(NC#N)Nc1cccnc1`, for which the AC50 entry is “inactive”. Consider `O=C(O)CC[P+](c1ccccc1)(c1ccccc1)c1ccccc1`, for which the activity, negative = inhibition is 8.46% [at 11.4 µM] (inactive). Turning to `COc1ccc(N(CC(=O)NCc2cccc(OC)c2)S(=O)(=O)c2c(C)noc2C)cc1`, the AC50 is 7.94 µM (active). Consider `O=C(CCCN1CCC(O)(c2cccc(C(F)(F)F)c2)CC1)c1ccc(F)cc1`, for which the AC50 entry is “inactive”. As to `O=C1CCc2cc(OCCCCc3nnnn3C3CCCCC3)ccc2N1`, the AC50 entry is “inactive”. As to `COc1ccccc1CCn1c(=O)c(-c2ccc(F)cc2)nc2cncnc21`, the half-maximal activity concentration (AC50) was 3.98 µM (active). With `CN1CCN(c2ncc3nc(-c4cn(C)c5ccccc45)c(=O)n(-c4ccccc4)c3n2)CC1`, the AC50 entry was “inactive”.

As for `CCCc1ccc(C2C3=C(CC(C)(C)CC3=O)NC3=C2C(=O)c2ccccc23)cc1` (stereo not given), the AC50 was 7.94 µM (active). `CN(C)Cc1ccccc1-c1ccc2ncnc(N3CCOCC3)c2c1`: the activity, negative = inhibition was 8.68% [at 2.29 µM] (inactive). On to `CCn1c(COc2ccccc2)nnc1SCC(=O)c1cccc([N+](=O)[O-])c1`, for which the concentration at half-maximal activity (AC50) is 22.4 µM (active).

`COC(=O)[C@@]1(Cc2ccccc2)[C@H]2c3cc(C(=O)N(C)C)n(Cc4c(CO)[nH]cc(C)c4=O)c3C[C@H]2CN1C(=O)c1ccccc1`: the AC50 was 0.631 µM (active).

Consider `CCOC(=O)C1=C(O)/C(=C/c2cc(OC)c(OC)c(OC)c2)N=C1C`, for which the AC50 entry is “inactive”. As to `CCC1(C)Nc2ccccc2C(=O)N1O` (stereo not given), the AC50 entry was “inactive”.

Take `CCc1cccc(C)c1NC(=O)CSc1nc2ccc(N3C(=O)c4ccccc4C3=O)cc2s1`: the half-maximal activity concentration (AC50) was 3.55 µM (active). With `O=C1C=C(NCCc2cc(Br)c(O)c(Br)c2)C(=O)c2ncccc21`, the AC50 was 1.58 µM (active). With `CN(C)CCOC(=O)COc1ccc(Cl)cc1`, the AC50 result was “inactive”. Same read-out and setting: under `COC(=O)Cn1c(CN(Cc2ccccc2)Cc2ccccc2)nc2c1c(=O)[nH]c(=O)n2C` stands 14.1 µM (active); under `COCCNC(=O)c1onc(CSc2ccc(Cl)cc2)c1C(=O)O`, 5.01 µM (active). Turning to `O=S(=O)(NCCNC/C=C\c1ccc(Br)cc1)c1cccc2cnccc12`, the AC50 entry was “inactive”. Consider `CCOC(=O)/C(C(N)=NCCCO)=C(/O)c1ccccc1`, for which the AC50 entry was “inactive”. In the case of `CC1(c2ccccc2)NC(=O)N(CC(=O)NCCC2=CCCCC2)C1=O` (stereo not given), the AC50 is 25.1 µM (active). As to `COc1ccc(CCNC(=O)COc2ccc(S(=O)(=O)NC3CCCCC3)cc2Cl)cc1`, the concentration at half-maximal activity (AC50) was 2.51 µM (active). On to `Nc1ccccc1CCCC(=O)O`, for which the activity, negative = inhibition was 1.29% [at 11.4 µM] (inactive). With `CC1CCN(c2cc(N3CCC(C)CC3)c([N+](=O)[O-])cc2/C=C(\C#N)c2nn(-c3ccccc3)c(N)c2C#N)CC1`, the AC50 is 0.224 µM (active). The same measure, in the same setting: the entry for `COc1ccc(NC(=O)N2CC[C@@]3(CCCN(S(C)(=O)=O)C3)C2)cc1` is “inactive”. In the case of `COc1cc2nc(N3CCN(C(=O)c4ccco4)CC3)nc(N)c2cc1OC`, the AC50 entry is “inactive”. With `COc1cccc(=O)c2c(C)n(-c3cc(C)cc(C)c3)c(C)c12`, the AC50 was 3.98 µM (active). For the molecule `CN(C)Cc1ccccc1-c1nc(N(C)Cc2ccco2)c2ccccc2n1`, the activity, negative = inhibition was 11.9% [at 2.29 µM] (inactive). With `COc1cccc(-c2nccc(N(C)Cc3ccco3)n2)c1`, the activity, negative = inhibition is 2.63% [at 2.29 µM] (inactive). Regarding `CCn1c(SCc2ccc(C(=O)Nc3nccs3)cc2)nnc1-c1ccc(NC(C)=O)cc1`, the half-maximal activity concentration (AC50) is 1.78 µM (active). The same measure, in the same setting: under `CC1CCCC(NC(=O)C2CCN(S(=O)(=O)N3CCOCC3)CC2)C1C` (stereo not given) stands “inactive”; under `O=C1C(O)=C(O)C(=O)C(O)=C1O`, “inactive”. For `C[C@H]1CN(CCO)CCN1c1ccccc1`, the activity, negative = inhibition is -1.76% [at 11.4 µM] (inactive).

Turning to `O=C(CSc1nc2ccccc2c2ccccc12)c1ccccc1`, the activity, negative = inhibition is -1.33% [at 11.4 µM] (inactive).

`O=C(Nc1ccccc1N1CCN(C(=O)c2ccc(Cl)cc2)CC1)c1cc(Br)ccc1Cl`: the concentration at half-maximal activity (AC50) is 3.98 µM (active).

In the case of `O=C(NCCCc1ccccc1)c1cccs1`, the concentration at half-maximal activity (AC50) is 15.8 µM (active).

With `O=C1N=C(N2CCOCC2)S/C1=C\C=C/c1ccccc1`, the AC50 entry is “inactive”. As for `COc1ncc2nc(-c3ccc(F)cc3)c(=O)n(Cc3ccc(F)cc3)c2n1`, the AC50 result is “inactive”.

As to `O=C(c1cccc(F)c1)N1CCC2(CCCN(Cc3ccncc3)C2)CC1`, the concentration at half-maximal activity (AC50) is 0.631 µM (active). Turning to `Cc1ccccc1/C=C1\OC(=O)c2ccccc21`, the AC50 entry is “inactive”. Turning to `COc1ccc(N2C(=O)NC(NC(=O)c3ccncc3)(C(F)(F)F)C2=O)cc1` (stereo not given), the AC50 is 6.31 µM (active). Consider `COc1ccccc1N1CCN(CCCCN2C(=O)c3ccccc3C2=O)CC1`, for which the AC50 entry is “inactive”.

Take `Nc1ncnc(N(c2ccccc2)C2CCCCC2)c1[N+](=O)[O-]`: the AC50 entry was “inactive”.

Regarding `CNc1nc(-c2ccccc2OC)nc2ccccc12`, the activity, negative = inhibition is 7.89% [at 2.29 µM] (inactive).

For `O=C(c1cccc(F)c1)N1CCC2(CCCN(c3ccc(-c4ccccc4)cc3)C2)CC1`, the AC50 is 15.8 µM (active).

Turning to `O=C(Nc1ccccc1)N1CCCC2(CCNCC2)C1`, the AC50 result is “inactive”.

Regarding `CSC1(SC2=NCCN2)SC2(NCCN2)S1`, the activity, negative = inhibition is -10.8% [at 11.4 µM] (inactive). For the molecule `CCOc1ccc(NCc2nnc(SCc3ccccc3Cl)n2-c2ccccc2)cc1`, the AC50 is 7.94 µM (active).

Turning to `CC(C)C(=O)C(C)(C)CCc1ccccn1`, the activity, negative = inhibition was 13.3% [at 11.4 µM] (inactive). Same read-out and setting: under `COc1ccc(C=Nc2c(O)ccc3ccccc23)cc1OC` stands -1.31% [at 11.4 µM] (inactive). `O=C(NCC1CCCO1)c1nn2c(c1Cl)NC(c1ccc(F)cc1)CC2C(F)(F)F` (stereo not given): the concentration at half-maximal activity (AC50) is 25.1 µM (active). In the case of `C[C@@H]1[C@H]2CC[C@@H]3[C@@H]4CC=C5C[C@@H](N(C)C)CC[C@]5(C)[C@@H]4CC[C@@]32CN1C`, the AC50 entry is “inactive”.

As for `Cc1ccc(N=CC2=C(O)CC(c3ccco3)CC2=O)cc1` (stereo not given), the half-maximal activity concentration (AC50) is 8.91 µM (active). Take `COc1cccc(C2C(C(=O)c3cc4ccccc4o3)=C(O)C(=O)N2c2cc(C)on2)c1OC` (stereo not given): the half-maximal activity concentration (AC50) is 14.1 µM (active). Regarding `Cc1ccccc1-c1cc(N(C)Cc2ccco2)ncn1`, the activity, negative = inhibition is -5.66% [at 2.29 µM] (inactive). Take `c1ccc(CCc2cccnc2)nc1`: the activity, negative = inhibition is -6.59% [at 11.4 µM] (inactive). As to `C[C@@]12CCC(=O)C=C1CC[C@@H]1[C@@H]2[C@H](O)C[C@]2(C)[C@@H]1CC[C@]2(O)C(=O)COC(=O)CCC(=O)O`, the AC50 entry was “inactive”. In the case of `Cc1cc(C)c(C(N)=O)c(NC(=O)Nc2ccccc2)n1`, the AC50 result was “inactive”. Regarding `CCCCC(=O)NC(Nc1cc(C)ccn1)(C(=O)OCC)C(F)(F)F` (stereo not given), the AC50 was 22.4 µM (active). In the case of `Cc1c(O)c(=O)n(-c2ccccc2)n1C`, the activity, negative = inhibition was -6.28% [at 25.6 µM] (inactive). Turning to `CCc1nnc(NC(=O)CCC(=O)NCc2ccccc2OC)s1`, the AC50 result was “inactive”. With `CC[C@H](NC(=O)c1c(C)c(-c2ccccc2)nc2ccccc12)c1ccccc1`, the AC50 result is “inactive”. Consider `NC[C@@H]1O[C@H](O[C@@H]2[C@H](O[C@@H]3O[C@H](CO)[C@@H](COC[C@H]4O[C@@H](CN)[C@@H](O)[C@@H](O)[C@@H]4N)[C@@H]3O)[C@@H](O)[C@@H](N)C[C@H]2N)[C@@H](N)[C@H](O)[C@@H]1O`, for which the AC50 entry is “inactive”. Take `C[N+]1(C)CCC(OC(=O)C(c2ccccc2)c2ccccc2)CC1`: the AC50 result was “inactive”. Regarding `CCN(CC)c1ccc2c(c1)OC(N)=C(C#N)C2c1cccnc1` (stereo not given), the AC50 is 7.94 µM (active). `CC(N)=NCc1cccc(CN)c1`: the AC50 entry is “inactive”. On the same count and under the same terms, under `O=C(NCc1cccnc1)/C(=C/c1ccc(-c2cccc(Cl)c2)o1)S(=O)(=O)c1ccccc1` stands 6.31 µM (active); under `C[C@@H](C[N+](C)(C)C)OC(N)=O`, “inactive”. Regarding `CO[C@@H]1COC(=O)C/C=C\[C@@H](C)[C@@H]2C=C[C@H](O)[C@@H](COC(=O)CCC[C@H]1C)O2`, the activity, negative = inhibition was -8.54% [at 11.4 µM] (inactive).

Take `CN(C)c1ncc2nc(-c3ccc(Cl)cc3)c(=O)n(C)c2n1`: the AC50 result was “inactive”.

`CCn1cc(C(=O)O)c(=O)c2cc(F)c(N3CCN[C@@H](C)C3)c(F)c21`: the AC50 entry is “inactive”. Turning to `CCCC1(C)Nc2ccccc2-c2nc3ccccc3n21` (stereo not given), the concentration at half-maximal activity (AC50) was 3.98 µM (active). For the molecule `Cc1ccccc1-c1nc(-c2ccc(NC(=O)c3cccs3)cc2)no1`, the AC50 was 12.6 µM (active). Same read-out and setting: the entry for `CC(=O)SCC[N+](C)(C)C` is “inactive”; for `CCOC(=O)CC1NC(=O)c2ccccc21` (stereo not given) it is “inactive”. `Cn1c(=O)c2c(nc(N3CCN(c4ccccn4)CC3)n2Cc2ccc(Cl)cc2Cl)n(C)c1=O`: the AC50 result was “inactive”. With `CC(C)(C)C1CCC(OCC(O)CN2CCN(c3ccccc3)CC2)CC1` (stereo not given), the AC50 entry is “inactive”. As to `CCCCc1nc(SCC(=O)Nc2ncccn2)n[nH]1`, the AC50 result is “inactive”. Regarding `CCOc1ccc(N(CC(=O)NCc2ccc(OC)cc2)S(=O)(=O)c2c(C)noc2C)cc1`, the AC50 entry was “inactive”. For the molecule `CC(=O)N1N=C(c2cccc([N+](=O)[O-])c2)OC1c1ccc(Cl)cc1Cl` (stereo not given), the AC50 was 1.26 µM (active).

Regarding `Cc1cc(C)n(-c2cc(N3CCN(C(=O)c4ccc(C(C)(C)C)cc4)CC3)ccc2[N+](=O)[O-])n1`, the concentration at half-maximal activity (AC50) was 3.98 µM (active). With `Cc1ccc(S(=O)(=O)N2CCOCC2)cc1NC(=O)COC(=O)CCC(=O)c1cccs1`, the concentration at half-maximal activity (AC50) was 14.1 µM (active).

On to `COCCn1c(=O)cnc2cnc(Nc3ccccc3)nc21`, for which the AC50 result was “inactive”. Regarding `CCOC(=O)COc1ccc(/C=C/[N+](=O)[O-])c(OCC(=O)OCC)c1`, the AC50 is 7.94 µM (active).

Take `CC(=O)c1ccc(OC(=O)C2c3ccccc3Oc3ccccc32)cc1`: the concentration at half-maximal activity (AC50) was 28.2 µM (active).

For `COc1ccccc1CNc1cc(-c2c(C)noc2C)ncn1`, the activity, negative = inhibition was -2.44% [at 2.29 µM] (inactive).

Consider `CN1[C@@H]2CC[C@H]1CC(OC(=O)c1c[nH]c3ccccc13)C2` (stereo not given in full), for which the AC50 entry was “inactive”. The same measure, in the same setting: under `COc1ccccc1-n1c(SCC(=O)Nc2ccccc2F)nc2[nH]ncc2c1=O` stands 15.8 µM (active); under `CCCCc1n[nH]c2c1/C(=N/O)CC(c1ccccc1)C2` (stereo not given), 2 µM (active); under `O=C(COC(=O)c1ccccc1Nc1cccc(C(F)(F)F)c1)NCc1ccco1`, 3.16 µM (active). Take `CNc1c2c(nn1C)CCCC2`: the AC50 entry was “inactive”. On to `CCCCCCCCCCCCCC(=O)O[C@H](CC(=O)O)C[N+](C)(C)C`, for which the AC50 entry is “inactive”.

As for `Cn1c(=O)c2[nH]c(SCc3ccccn3)nc2n(C)c1=S`, the AC50 is 3.16 µM (active).
